Here are results for six compounds from ChEMBL document CHEMBL1961873, “Compounds: GSK PKIS; Assays: Nanosyn kinase panel” (2012).

The target in assay [1] is Tyrosine-protein kinase receptor UFO (Homo sapiens) (UniProt P30530). Conditions: at 1 µM.
The target of assay [2] is Tyrosine-protein kinase Blk (Homo sapiens) (UniProt P51451). The settings on record: at 0.1 µM.
The target is the same in assay [3]. Conditions: at 1 µM.
Assay [4] concerns the target T1, Cytoplasmic tyrosine-protein kinase BMX (Homo sapiens) (UniProt P51813).
T1 sequence (whole entry): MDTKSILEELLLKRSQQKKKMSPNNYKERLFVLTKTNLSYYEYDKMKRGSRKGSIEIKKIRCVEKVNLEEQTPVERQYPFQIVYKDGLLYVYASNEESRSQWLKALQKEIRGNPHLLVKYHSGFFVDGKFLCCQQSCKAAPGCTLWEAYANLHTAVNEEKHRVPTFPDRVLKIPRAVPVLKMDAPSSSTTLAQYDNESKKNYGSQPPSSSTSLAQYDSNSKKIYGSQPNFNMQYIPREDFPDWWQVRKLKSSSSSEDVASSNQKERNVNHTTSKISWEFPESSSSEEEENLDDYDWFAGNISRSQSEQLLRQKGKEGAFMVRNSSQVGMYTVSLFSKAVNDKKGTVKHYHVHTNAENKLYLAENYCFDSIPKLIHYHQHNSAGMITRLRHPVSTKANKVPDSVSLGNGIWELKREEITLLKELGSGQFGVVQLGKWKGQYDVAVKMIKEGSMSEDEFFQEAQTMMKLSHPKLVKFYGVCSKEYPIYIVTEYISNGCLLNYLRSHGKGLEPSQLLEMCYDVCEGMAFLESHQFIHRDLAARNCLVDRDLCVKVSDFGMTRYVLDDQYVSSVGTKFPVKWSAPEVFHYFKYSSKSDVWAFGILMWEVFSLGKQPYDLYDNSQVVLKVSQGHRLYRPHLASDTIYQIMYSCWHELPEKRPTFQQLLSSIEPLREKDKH
The settings on record: at 0.1 µM.

Assay [5] addresses T1, Cytoplasmic tyrosine-protein kinase BMX (Homo sapiens). The settings on record: at 1 µM.
The target in assay [6] is Protein-tyrosine kinase 6 (Homo sapiens) (UniProt Q13882). The settings on record: at 0.1 µM.
For assay [7] the target is unchanged. Conditions: at 1 µM.
Assay [8] has as its target Tyrosine-protein kinase BTK (Homo sapiens) (UniProt Q06187). The settings on record: at 0.1 µM.
For assay [9] the target is unchanged. Conditions: at 1 µM.
Assay [10] concerns the target Tyrosine-protein kinase CSK (Homo sapiens) (UniProt P41240). Conditions: at 0.1 µM.
Assay [11] has the same target. Conditions: at 1 µM.
Assay [12] deals with T2, Discoidin domain-containing receptor 2 (Homo sapiens) (UniProt Q16832).
T2 sequence (whole entry): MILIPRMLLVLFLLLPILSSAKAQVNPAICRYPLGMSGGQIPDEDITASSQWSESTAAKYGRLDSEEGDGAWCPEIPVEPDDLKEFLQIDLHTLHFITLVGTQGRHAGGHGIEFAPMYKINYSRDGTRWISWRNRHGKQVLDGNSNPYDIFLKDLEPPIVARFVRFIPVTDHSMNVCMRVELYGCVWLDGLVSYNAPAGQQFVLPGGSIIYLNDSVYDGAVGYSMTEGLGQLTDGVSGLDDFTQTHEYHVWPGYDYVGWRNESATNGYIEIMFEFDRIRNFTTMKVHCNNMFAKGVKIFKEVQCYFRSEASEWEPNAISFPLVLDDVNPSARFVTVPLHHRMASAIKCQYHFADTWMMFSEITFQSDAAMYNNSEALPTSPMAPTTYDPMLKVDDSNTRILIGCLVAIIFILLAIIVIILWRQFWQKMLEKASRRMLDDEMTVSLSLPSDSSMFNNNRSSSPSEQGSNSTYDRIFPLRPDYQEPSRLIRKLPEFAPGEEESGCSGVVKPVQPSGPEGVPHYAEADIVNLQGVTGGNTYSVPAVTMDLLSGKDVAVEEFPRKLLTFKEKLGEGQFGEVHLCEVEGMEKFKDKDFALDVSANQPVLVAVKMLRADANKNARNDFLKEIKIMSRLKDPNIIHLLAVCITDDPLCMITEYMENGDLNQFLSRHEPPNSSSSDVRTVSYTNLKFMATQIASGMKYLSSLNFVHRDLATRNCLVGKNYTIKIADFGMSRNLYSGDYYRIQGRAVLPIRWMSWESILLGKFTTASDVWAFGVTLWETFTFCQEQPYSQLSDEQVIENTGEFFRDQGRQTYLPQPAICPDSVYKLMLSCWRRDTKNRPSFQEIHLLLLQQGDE
Conditions: at 0.1 µM.

In assay [13] the target is T2, Discoidin domain-containing receptor 2 (Homo sapiens). Conditions: at 1 µM.
In assay [14] the target is Epidermal growth factor receptor (Homo sapiens) (UniProt P00533). The settings on record: at 0.1 µM.
The target is the same in assay [15]. The settings on record: at 1 µM.
Assay [16] concerns Epidermal growth factor receptor (Homo sapiens), P00533 [L858R]. The settings on record: at 0.1 µM.
The test system is the same in assay [17]. The settings on record: at 1 µM.
For assay [18], the system named is Epidermal growth factor receptor (Homo sapiens), P00533 [L861Q]. Conditions: at 0.1 µM.
The test system is the same in assay [19]. Conditions: at 1 µM.
The test system of assay [20] is Epidermal growth factor receptor (Homo sapiens), P00533 [T790M]. Conditions: at 0.1 µM.

The inhibition is the relative decrease from the control value, in per cent.

Sequence of Epidermal growth factor receptor (Homo sapiens), P00533 [L858R] (P00533 whole entry L858R): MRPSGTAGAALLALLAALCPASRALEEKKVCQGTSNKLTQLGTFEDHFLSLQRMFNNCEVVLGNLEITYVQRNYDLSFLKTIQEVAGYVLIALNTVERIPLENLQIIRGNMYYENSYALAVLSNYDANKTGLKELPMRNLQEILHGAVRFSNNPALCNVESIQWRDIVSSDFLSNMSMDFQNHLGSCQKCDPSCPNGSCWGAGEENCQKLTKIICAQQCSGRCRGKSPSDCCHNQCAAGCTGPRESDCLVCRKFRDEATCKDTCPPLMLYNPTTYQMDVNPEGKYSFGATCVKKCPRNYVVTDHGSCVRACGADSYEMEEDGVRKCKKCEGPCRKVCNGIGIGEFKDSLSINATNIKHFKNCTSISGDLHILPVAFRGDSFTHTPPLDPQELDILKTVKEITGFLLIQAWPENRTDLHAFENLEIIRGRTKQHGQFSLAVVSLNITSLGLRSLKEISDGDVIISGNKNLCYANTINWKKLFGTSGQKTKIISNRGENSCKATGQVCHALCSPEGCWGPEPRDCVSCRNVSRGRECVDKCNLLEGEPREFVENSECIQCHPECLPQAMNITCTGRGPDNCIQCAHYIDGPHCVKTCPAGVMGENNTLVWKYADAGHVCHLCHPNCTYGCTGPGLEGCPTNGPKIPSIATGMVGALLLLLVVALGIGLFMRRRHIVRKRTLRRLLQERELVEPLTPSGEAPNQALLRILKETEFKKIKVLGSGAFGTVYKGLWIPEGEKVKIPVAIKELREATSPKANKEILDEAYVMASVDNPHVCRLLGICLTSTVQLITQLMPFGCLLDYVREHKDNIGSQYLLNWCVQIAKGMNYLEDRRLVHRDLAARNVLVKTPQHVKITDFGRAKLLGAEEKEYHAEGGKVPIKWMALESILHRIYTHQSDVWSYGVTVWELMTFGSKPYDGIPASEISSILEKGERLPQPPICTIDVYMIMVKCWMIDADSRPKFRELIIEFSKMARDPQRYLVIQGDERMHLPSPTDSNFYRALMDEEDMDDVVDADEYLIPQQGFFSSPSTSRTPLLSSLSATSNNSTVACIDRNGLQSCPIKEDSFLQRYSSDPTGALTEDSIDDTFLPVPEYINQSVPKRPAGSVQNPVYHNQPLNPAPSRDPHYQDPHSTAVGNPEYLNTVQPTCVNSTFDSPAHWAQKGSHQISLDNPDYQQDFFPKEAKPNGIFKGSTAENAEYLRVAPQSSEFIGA
Sequence of Tyrosine-protein kinase receptor UFO (Homo sapiens) (P30530 whole entry): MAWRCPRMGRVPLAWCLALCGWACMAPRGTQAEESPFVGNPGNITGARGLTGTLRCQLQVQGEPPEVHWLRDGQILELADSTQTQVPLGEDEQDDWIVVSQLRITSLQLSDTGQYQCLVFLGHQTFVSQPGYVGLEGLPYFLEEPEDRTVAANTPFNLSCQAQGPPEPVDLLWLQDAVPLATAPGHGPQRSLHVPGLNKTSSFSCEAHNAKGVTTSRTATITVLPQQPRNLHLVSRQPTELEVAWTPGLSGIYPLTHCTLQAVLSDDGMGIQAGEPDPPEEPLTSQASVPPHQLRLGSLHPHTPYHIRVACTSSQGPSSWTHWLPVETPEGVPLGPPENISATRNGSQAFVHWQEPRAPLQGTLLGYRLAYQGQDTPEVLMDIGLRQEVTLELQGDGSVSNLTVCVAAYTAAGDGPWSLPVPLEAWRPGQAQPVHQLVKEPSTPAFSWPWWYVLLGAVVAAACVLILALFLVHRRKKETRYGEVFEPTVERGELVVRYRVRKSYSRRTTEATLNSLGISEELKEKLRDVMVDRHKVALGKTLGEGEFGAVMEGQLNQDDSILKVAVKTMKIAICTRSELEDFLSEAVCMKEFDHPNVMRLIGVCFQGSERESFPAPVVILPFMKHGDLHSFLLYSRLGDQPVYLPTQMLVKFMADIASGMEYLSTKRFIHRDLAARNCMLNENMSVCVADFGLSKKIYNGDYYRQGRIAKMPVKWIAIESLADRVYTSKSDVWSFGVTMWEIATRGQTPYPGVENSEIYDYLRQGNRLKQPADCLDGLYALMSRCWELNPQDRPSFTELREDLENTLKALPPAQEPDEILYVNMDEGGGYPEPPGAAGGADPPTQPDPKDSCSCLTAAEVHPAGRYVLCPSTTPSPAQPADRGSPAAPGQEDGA
Sequence of Tyrosine-protein kinase Blk (Homo sapiens) (P51451 2-505 limits assumed): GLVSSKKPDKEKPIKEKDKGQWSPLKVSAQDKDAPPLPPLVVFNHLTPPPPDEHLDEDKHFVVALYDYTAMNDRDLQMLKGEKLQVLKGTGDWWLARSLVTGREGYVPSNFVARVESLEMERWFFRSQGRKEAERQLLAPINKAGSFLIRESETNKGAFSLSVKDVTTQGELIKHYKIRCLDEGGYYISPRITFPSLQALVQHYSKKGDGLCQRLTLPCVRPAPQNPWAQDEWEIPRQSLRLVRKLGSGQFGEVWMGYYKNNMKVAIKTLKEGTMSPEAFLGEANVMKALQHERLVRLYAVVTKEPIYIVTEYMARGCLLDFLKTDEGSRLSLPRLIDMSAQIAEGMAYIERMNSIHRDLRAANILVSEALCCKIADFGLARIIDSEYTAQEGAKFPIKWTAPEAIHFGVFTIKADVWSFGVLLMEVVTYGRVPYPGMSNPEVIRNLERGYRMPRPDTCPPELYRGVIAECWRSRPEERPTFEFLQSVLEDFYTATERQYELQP
Sequence of Tyrosine-protein kinase CSK (Homo sapiens) (P41240 2-450 limits assumed): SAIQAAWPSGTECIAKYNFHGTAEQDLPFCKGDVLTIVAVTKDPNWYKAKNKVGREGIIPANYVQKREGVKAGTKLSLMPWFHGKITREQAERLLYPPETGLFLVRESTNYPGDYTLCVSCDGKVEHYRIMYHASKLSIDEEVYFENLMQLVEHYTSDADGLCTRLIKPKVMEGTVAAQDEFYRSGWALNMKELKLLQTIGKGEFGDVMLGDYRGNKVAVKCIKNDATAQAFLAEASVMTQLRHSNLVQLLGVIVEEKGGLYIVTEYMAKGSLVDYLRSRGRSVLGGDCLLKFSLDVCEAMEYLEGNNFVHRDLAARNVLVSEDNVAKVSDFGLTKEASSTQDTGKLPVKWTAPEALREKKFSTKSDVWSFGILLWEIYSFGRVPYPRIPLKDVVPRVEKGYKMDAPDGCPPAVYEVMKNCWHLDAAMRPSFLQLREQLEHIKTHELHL
Sequence of Epidermal growth factor receptor (Homo sapiens) (P00533 whole entry): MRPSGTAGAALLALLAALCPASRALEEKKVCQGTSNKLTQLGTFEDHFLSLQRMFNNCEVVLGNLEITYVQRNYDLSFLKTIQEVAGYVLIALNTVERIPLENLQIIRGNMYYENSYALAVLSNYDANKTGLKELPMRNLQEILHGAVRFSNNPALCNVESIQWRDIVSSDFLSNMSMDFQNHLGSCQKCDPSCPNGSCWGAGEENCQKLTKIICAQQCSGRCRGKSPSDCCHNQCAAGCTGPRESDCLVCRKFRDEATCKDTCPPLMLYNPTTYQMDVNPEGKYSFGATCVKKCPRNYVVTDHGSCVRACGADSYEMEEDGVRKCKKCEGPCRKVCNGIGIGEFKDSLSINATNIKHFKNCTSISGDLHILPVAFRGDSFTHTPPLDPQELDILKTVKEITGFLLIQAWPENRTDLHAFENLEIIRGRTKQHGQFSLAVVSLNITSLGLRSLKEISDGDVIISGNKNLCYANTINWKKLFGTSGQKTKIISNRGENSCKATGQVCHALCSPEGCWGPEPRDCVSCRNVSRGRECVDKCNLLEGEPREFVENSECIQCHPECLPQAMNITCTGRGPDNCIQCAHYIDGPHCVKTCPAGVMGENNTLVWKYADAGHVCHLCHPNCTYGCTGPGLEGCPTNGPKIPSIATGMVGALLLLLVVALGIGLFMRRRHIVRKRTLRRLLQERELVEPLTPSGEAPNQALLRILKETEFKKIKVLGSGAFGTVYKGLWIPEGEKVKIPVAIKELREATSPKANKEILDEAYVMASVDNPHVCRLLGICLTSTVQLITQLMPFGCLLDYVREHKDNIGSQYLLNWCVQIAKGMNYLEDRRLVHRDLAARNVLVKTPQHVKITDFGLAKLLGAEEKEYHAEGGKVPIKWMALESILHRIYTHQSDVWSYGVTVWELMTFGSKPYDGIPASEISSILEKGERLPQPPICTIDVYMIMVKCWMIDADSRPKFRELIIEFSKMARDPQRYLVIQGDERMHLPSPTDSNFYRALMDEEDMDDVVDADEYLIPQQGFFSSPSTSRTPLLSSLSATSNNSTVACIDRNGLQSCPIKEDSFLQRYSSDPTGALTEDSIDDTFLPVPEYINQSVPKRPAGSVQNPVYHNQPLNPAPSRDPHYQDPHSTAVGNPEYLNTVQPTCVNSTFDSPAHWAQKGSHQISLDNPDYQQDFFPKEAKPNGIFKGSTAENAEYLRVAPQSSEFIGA
Sequence of Protein-tyrosine kinase 6 (Homo sapiens) (Q13882 whole entry, looked up): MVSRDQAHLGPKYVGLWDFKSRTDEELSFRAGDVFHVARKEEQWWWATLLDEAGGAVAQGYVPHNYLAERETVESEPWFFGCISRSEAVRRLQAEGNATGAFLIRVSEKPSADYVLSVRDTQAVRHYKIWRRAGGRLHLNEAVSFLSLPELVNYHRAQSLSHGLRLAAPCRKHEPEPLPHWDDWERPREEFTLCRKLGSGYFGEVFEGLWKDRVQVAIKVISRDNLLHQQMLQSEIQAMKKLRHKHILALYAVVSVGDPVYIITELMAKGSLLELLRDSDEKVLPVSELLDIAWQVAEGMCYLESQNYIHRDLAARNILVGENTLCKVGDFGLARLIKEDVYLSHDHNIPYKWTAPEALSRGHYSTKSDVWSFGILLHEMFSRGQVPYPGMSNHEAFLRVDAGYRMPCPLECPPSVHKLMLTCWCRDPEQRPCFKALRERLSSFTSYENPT

On to `CCOc1nccc2c1nc(-c1nonc1N)n2CC`, for which the inhibition is -0.05% in [1]; 3.42% in assay [2]; 2.55% in assay [3]; 1.6% in assay [4]; 1.81% in assay [5]; 0.8% in assay [6]. In addition, the inhibition in assay [7] was determined as 2.85%; in assay [8], 1.49%; in [9], 2.44%; in assay [10], 3.08%; in [11] it was 7.45%; in [12], 4.52%. For the same compound, the inhibition in assay [13] was 5.68%; in [14], 2.26%; in assay [15] it was 1.18%; in [16], 4.22%; in [17], 7.51%; in [18] it was 4.18%. Besides, the inhibition in assay [19] stood at 5.85%; in assay [20] it was 1.6%.
For `CC(C)c1ccc(Nc2nccc(-c3cnn4ncccc34)n2)cc1`, the inhibition in [1] was found to be 0.39%; in assay [2], 1.48%; in assay [3], 4.76%; in assay [5], 5.9%; in [6] it was 3.47%; in assay [7] it was 6.47%. Moreover, the inhibition in [8] is -1.04%; in [9], -0.53%; in assay [10], 4.27%; in [11], 6.02%; in [12], 1.04%; in assay [13] it was 0.75%. For the same compound, the inhibition in assay [14] was 4.49%; in assay [15] it was 6.88%; in assay [16], 3.51%; in assay [17], 7.83%; in assay [18] it was 4.16%; in assay [19], 6.18%. Further, the inhibition in assay [20] is -0.27%.
`c1ccc(Nc2ncc(-c3ccccc3)o2)cc1`: the inhibition in [1] is -3.74%; in assay [2], 1.98%; in [3] it was 5.16%; in assay [4], 1.56%; in assay [5] it was 7.49%; in assay [6] it was 3.8%. In addition, the inhibition in assay [7] is 7.06%; in assay [8], -0.11%; in [9] it was 0.49%; in assay [10], 4.22%; in assay [11], 3.75%; in [12], 2.39%. Further, the inhibition in assay [13] is 7.24%; in [14], 4.96%; in assay [15] it was 10.5%; in assay [16] it was 4.87%; in assay [17], 2.77%; in assay [18], 2.75%. Moreover, the inhibition in [19] was 4.14%; in assay [20], 2.39%.
Take `COc1cc2ncnc(Nc3ccc4c(cnn4Cc4ccccc4)c3)c2cc1OC`: the inhibition in assay [1] is -3.18%; in [2], 13.9%; in [3] it was 60.8%; in assay [4], 3.73%; in [5] it was 23.4%; in [6], 13.1%. The inhibition in assay [7] came out at 53.2%; in assay [8], 4.09%; in assay [9], 29.1%; in [10], 11.1%; in [11], 58.2%; in assay [12] it was 1.74%. For the same compound, the inhibition in assay [13] was found to be 1.78%; in assay [14], 87.2%; in assay [15], 84.7%; in assay [16] it was 72.5%; in assay [17] it was 94.4%; in assay [18] it was 55.8%. Moreover, the inhibition in [19] turned out to be 84.8%; in [20], 8.65%.
`COc1ccc2ncnc(Nc3ccc(OCc4ccccc4)cc3)c2c1`: the inhibition was -5.04% in assay [1]; 2.17% in [2]; 6.3% in [3]; 2.68% in assay [4]; 2.81% in assay [5]; 0.54% in [6]. Also, the inhibition in [7] is 9.39%; in assay [8], -0.01%; in [9], 1.33%; in assay [10] it was 2.5%; in assay [11] it was 8.35%; in assay [12], 1.31%. For the same compound, the inhibition in [13] stood at 2.34%; in assay [14] it was 62.7%; in assay [15] it was 76.2%; in [16], 12.1%; in assay [17], 46.3%; in assay [18], 23.9%. Besides, the inhibition in assay [19] is 39%; in [20], -0.31%.
For `NS(=O)(=O)c1ccc(N/N=C2\C(=O)Nc3ccc(Cl)cc32)cc1`, the inhibition in assay [1] is -3.81%; in assay [2], 2.51%; in assay [3], 6.13%; in [4], -0.25%; in assay [5], 4.68%; in assay [6], 2.27%. Besides, the inhibition in assay [7] came out at 5.96%; in [8], 0.31%; in assay [9], 0.56%; in assay [10], 4.9%; in assay [11], 7.01%; in [12], 0.3%. The inhibition in assay [13] is 3.13%; in assay [14], -0.16%; in assay [15], 5.53%; in [16], 2.02%; in assay [17], 5.32%; in [18] it was 1.9%. Also, the inhibition is 3.4% in [19] and 0.9% in assay [20].
